The results in this text go back to PubChem BioAssay (EPA / NIEHS).

Inconclusive results are not listed. Calls of active or inactive are those of the source. Rule for the calls, unless noted: active = hit-call score of the fitted dose curve at least 0.9, where 1 is the maximum; inactive = score below 0.9.

Assay [1] concerns the target Glucocorticoid receptor (Homo sapiens) (UniProt P04150). Briefly: ATG_GR_TRANS: Attagene TRANS-FACTORIAL HepG2 Assay for human Glucocorticoid Receptor (GR) (AID 2282978; active = hit-call score of the fitted dose curve at least 0.9, where 1 is the maximum;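 note: activators score as hits since higher reporter transcript over DMSO is fitted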). Particulars: HepG2 Attagene TRANS GR reporter, mRNA transcription. The method in brief:
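Fluorescent capillary-electrophoresis quantitation of reporter mRNA is the readout, taken 24 h after dosing human HepG2 cells carrying transiently transfected GAL4-UAS reporter units activated by chimeric NR-GAL4 fusions; activity scored as induction over DMSO.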

The target of assay [2] is Bile acid receptor (Homo sapiens) (UniProt Q96RI1). Briefly: ATG_FXR_TRANS: Attagene TRANS-FACTORIAL HepG2 Assay for Farnesoid X Receptor (FXR) (AID 2282979; active = hit-call score of the fitted dose curve at least 0.9, where 1 is the maximum;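 note: hits raise reporter mRNA above DMSO so AC50 marks FXR activation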). The following applies: HepG2 Attagene TRANS FXR-GAL4 reporter transcription. The method in brief: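 Chimeric FXR-GAL4 activity in transiently transfected human HepG2 liver cells is scored as induction of reporter mRNA after 24 h of dosing. Detection uses RT-PCR with fluorescent labelling and capillary electrophoresis, with DMSO serving as baseline.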

Assay [3] has as its target Oxysterols receptor LXR-alpha (Homo sapiens) (UniProt Q13133). Briefly: ATG_LXRa_TRANS: Attagene TRANS-FACTORIAL HepG2 Assay for human Liver X Receptor alpha (LXRa) (AID 2282980; active = hit-call score of the fitted dose curve at least 0.9, where 1 is the maximum). Particulars: HepG2 Attagene TRANS reporter, LXRa transactivation. The method in brief: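 Transient HepG2 transfectants, 24 h dosing, RT-PCR/CE mRNA reporter quantitation; gain-of-signal vs DMSO.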

A short description of assay [4]: ATG_M_06_TRANS: Attagene TRANS-FACTORIAL HepG2 Assay for M06 Transcription Factor (Internal Marker) (AID 2282983; active = hit-call score of the fitted dose curve at least 0.9, where 1 is the maximum). The following applies: HepG2 Attagene TRANS M06 internal marker reporter. The method in brief:
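Measured by capillary electrophoresis of fluorescently labelled RT-PCR products, this endpoint reflects reporter mRNA in HepG2 cells harbouring exogenous NR-GAL4 reporter constructs after 24 h exposure, with DMSO as baseline.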

Assay [5] concerns the target Nuclear receptor subfamily 4 group A member 2 (Homo sapiens) (UniProt P43354). Briefly: ATG_NURR1_TRANS: Attagene TRANS-FACTORIAL HepG2 Assay for human Nuclear Receptor Related Protein 1 (NURR1) (AID 2282985; active = hit-call score of the fitted dose curve at least 0.9, where 1 is the maximum). Particulars: HepG2 Attagene TRANS reporter, mRNA readout. An outline of the steps:
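HepG2 cells transiently transfected with GAL4-UAS reporter units and chimeric NR-Gal4 constructs; chemical exposure 24 h. Reporter mRNA quantified by RT-PCR, fluorescent labelling and capillary electrophoresis; gain of signal fitted relative to DMSO baseline.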

The target in assay [6] is Transcriptional activator Myb (Homo sapiens) (UniProt P10242). Briefly: ATG_Myb_CIS: Attagene CIS-FACTORIAL HepG2 Assay for human Myeloblastosis (Myb) Proto-Oncogene Transcription Factor (AID 2282986). The following applies: HepG2 Attagene CIS-FACTORIAL Myb reporter transcription; actives raise or lower the signal. The method in brief:
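Reporter transcript levels, quantified by fluorescent RT-PCR and capillary electrophoresis, serve as the read-out. Transfected HepG2 cells carrying cis-promoter reporter units are dosed for 24 hours, and curves are fitted bidirectionally against DMSO controls.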

A short description of assay [7]: ATG_NFI_CIS: Attagene CIS-FACTORIAL HepG2 Assay for human Nuclear Factor I (NFI) (AID 2282989). Particulars: HepG2 cis-regulatory reporter, NFI response element transcription; actives raise or lower the signal. The method in brief:
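Transfected HepG2 liver cells, exposed 24 h, supplied total RNA for oligo(dT) reverse transcription and reporter-specific PCR. Labelled, HpaI-cut fragments were sized by capillary electrophoresis; DMSO set the baseline for bidirectional fitting.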

Assay [8] deals with Myc proto-oncogene protein (Homo sapiens) (UniProt P01106). Briefly: ATG_Myc_CIS: Attagene CIS-FACTORIAL HepG2 Assay for human Myelocytomatosis (Myc) Proto-Oncogene Transcription Factor (AID 2282990). Particulars: HepG2, Attagene cis-reporter transcription factor activity; actives raise or lower the signal. The method in brief:
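Multiplexed cis-reporter transcription in HepG2 cells after 24 h chemical treatment. Reporter mRNA measured by RT-PCR and capillary electrophoresis fluorescence; activity fitted bidirectionally against DMSO control.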

Assay [9] is described as follows: ATG_NF_kB_CIS: Attagene CIS-FACTORIAL HepG2 Assay for human Nuclear Factor Kappa B (NF-kB) (AID 2282991). The following applies: HepG2 Attagene cis-factorial NF-kB reporter mRNA; actives raise or lower the signal. The method in brief:
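Transient MRTU transfection of human HepG2 liver cells → 24 h chemical exposure → total RNA, oligo(dT) RT → PCR, 6-FAM primer extension, HpaI digest 2 h 37 C → CE fragment analysis. Bidirectional fitting, DMSO negative control.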

A short description of assay [10]: ATG_NRF2_ARE_CIS: Attagene CIS-FACTORIAL HepG2 Assay for human Nuclear Factor Erythroid 2 Related Factor 2 (NFR2) response to Antioxidant Response Elements (ARE) (AID 2282992). The following applies: HepG2 Attagene ARE/NRF2 reporter, transcription factor activity; actives raise or lower the signal. An outline of the steps:
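Cis-factorial assay: transfected HepG2 reporter library, 24 h dosing, mRNA readout via RT-PCR/CE; DMSO-referenced bidirectional analysis.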

Assay [11] is described as follows: ATG_Oct_MLP_CIS: Attagene CIS-FACTORIAL HepG2 Assay for human Octamer-Binding Transcription Factor (Oct) (AID 2282993). The following applies: HepG2 Attagene cis-factorial Oct reporter, mRNA; actives raise or lower the signal. The method in brief:
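Using HepG2 cells bearing transfected cis-reporter constructs, mRNA induction was read after 24 h by fluorescent RT-PCR and capillary electrophoresis, with DMSO defining baseline for gain- or loss-of-signal fits.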

The target of assay [12] is Cellular tumor antigen p53 (Homo sapiens) (UniProt P04637). Briefly: ATG_p53_CIS: Attagene CIS-FACTORIAL HepG2 Assay for human p53 Transcription Factor (AID 2282994). Particulars: HepG2 p53 cis-element reporter, Attagene mRNA; actives raise or lower the signal. The method in brief:
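Using HepG2 hepatoma cells carrying cis-acting multiplexed reporters, mRNA induction is detected after a 24 h exposure. Gain- and loss-of-signal responses are fitted relative to DMSO-treated cells.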

A short description of assay [13]: BSK_3C_TissueFactor: BioMAP Diversity Plus: 3C Assay for Tissue Factor Biomarker Activity (AID 2282997). Particulars: BioMAP 3C HUVEC, tissue factor biomarker readout; actives raise or lower the signal. The method in brief: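 Values derive from bidirectional curve fitting against DMSO of Tissue Factor ELISA signals, taken 24 h after dosing primary human umbilical vein endothelial cells.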

Assay [14] can be described thus: BSK_3C_uPAR: BioMAP Diversity Plus: 3C Assay for Urokinase-type plasminogen activator receptor (uPAR) Biomarker Activity (AID 2282998). Particulars: BioMAP 3C HUVEC, uPAR biomarker ELISA; actives raise or lower the signal. An outline of the steps: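 In this endothelial cell-based assay, human umbilical vein primary cells were treated with chemicals and harvested at 24 h. uPAR was quantified using ELISA, with gains or losses fitted relative to DMSO controls.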

A short description of assay [15]: BSK_3C_VCAM1: BioMAP Diversity Plus: 3C Assay for Vascular cell adhesion molecule 1 (VCAM1) Biomarker Activity (AID 2282999). The following applies: BioMAP 3C HUVEC, VCAM1 ELISA, cytokine-stimulated; actives raise or lower the signal. An outline of the steps: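 Human umbilical vein endothelial cells were dosed with compound for 24 h, after which cell-surface VCAM-1 was quantified by ELISA. Bidirectional curve fitting used DMSO as negative control and activity baseline.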
For orientation: In an ELISA, binding on a coated surface is turned into a signal by an enzyme label.

Assay [16] in a line: BSK_4H_Eotaxin3: BioMAP Diversity Plus: 4H Assay for Eotaxin 3 Biomarker Activity (AID 2283000).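 For outcome: CCL26 protein level quantified by ELISA in parallel with SRB cytotoxicity check.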 The following applies: primary human endothelial cells (HUVEC); actives raise or lower the signal. The method in brief:
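Endothelial primary cells (human umbilical vein) exposed to compound for 24 h. ELISA detection of Eotaxin-3.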

The target of assay [17] is Oxysterols receptor LXR-beta (Homo sapiens) (UniProt P55055). Briefly: ATG_LXRb_TRANS: Attagene TRANS-FACTORIAL HepG2 Assay for human Liver X Receptor beta (LXRb) (AID 2282981; active = hit-call score of the fitted dose curve at least 0.9, where 1 is the maximum). Particulars: HepG2 Attagene TRANS GAL4-LXRb reporter, mRNA. The method in brief: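 HepG2 cells transiently transfected with multiple reporter transcription units carrying chimeric NR-Gal4 proteins acting on GAL4-UAS reporters; compound exposure 24 h. Reporter mRNA quantified by RT-PCR, 6-FAM labelling, HpaI digestion and capillary electrophoresis; gain of signal versus DMSO.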

The nature of assay [18]: ATG_M_32_TRANS: Attagene TRANS-FACTORIAL HepG2 Assay for M32 Transcription Factor (Internal Marker) (AID 2282984; active = hit-call score of the fitted dose curve at least 0.9, where 1 is the maximum). Particulars: HepG2 Attagene TRANS M32 internal marker reporter. An outline of the steps: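 HepG2 cells transiently transfected with multiple GAL4-UAS reporter transcription units, dosed for 24 hours; reporter mRNA quantified by RT-PCR, 6-FAM primer extension, HpaI digestion and capillary electrophoresis. Gain-of-signal fitted versus DMSO baseline; internal background-control marker.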

Assay [19] deals with Nuclear respiratory factor 1 (Homo sapiens) (UniProt Q16656). Briefly: ATG_NRF1_CIS: Attagene CIS-FACTORIAL HepG2 Assay for human Nuclear Respiratory Factor 1 (NRF1) Orphan Gene (AID 2282987). The following applies: HepG2 NRF1 cis-element reporter, Attagene multiplex; actives raise or lower the signal. The method in brief:
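Multiplexed cis-reporter assay, HepG2 cells, 24 h treatment. Total RNA → oligo(dT) RT → PCR with reporter-specific primers → 6-FAM primer extension → HpaI cut → CE. Bidirectional fit vs DMSO.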

The target in assay [20] is Hepatocyte nuclear factor 4-alpha (Homo sapiens) (UniProt P41235). Description: ATG_HNF4a_TRANS: Attagene TRANS-FACTORIAL HepG2 Assay for human Hepatocyte Nuclear Factor 4 alpha (HNF4a) (AID 2282982; active = hit-call score of the fitted dose curve at least 0.9, where 1 is the maximum). The following applies: HepG2 HNF4a transactivation reporter, mRNA readout. The method in brief:
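HepG2 cells transiently transfected with multiplexed GAL4-UAS reporter units responsive to chimeric NR-GAL4 proteins; compound exposure 24 h. Reporter mRNA quantified by RT-PCR, 6-FAM labelling, HpaI digestion and capillary electrophoresis; gain of signal versus DMSO baseline.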

Chain of Nuclear respiratory factor 1 (Homo sapiens) (Q16656 whole entry, looked up): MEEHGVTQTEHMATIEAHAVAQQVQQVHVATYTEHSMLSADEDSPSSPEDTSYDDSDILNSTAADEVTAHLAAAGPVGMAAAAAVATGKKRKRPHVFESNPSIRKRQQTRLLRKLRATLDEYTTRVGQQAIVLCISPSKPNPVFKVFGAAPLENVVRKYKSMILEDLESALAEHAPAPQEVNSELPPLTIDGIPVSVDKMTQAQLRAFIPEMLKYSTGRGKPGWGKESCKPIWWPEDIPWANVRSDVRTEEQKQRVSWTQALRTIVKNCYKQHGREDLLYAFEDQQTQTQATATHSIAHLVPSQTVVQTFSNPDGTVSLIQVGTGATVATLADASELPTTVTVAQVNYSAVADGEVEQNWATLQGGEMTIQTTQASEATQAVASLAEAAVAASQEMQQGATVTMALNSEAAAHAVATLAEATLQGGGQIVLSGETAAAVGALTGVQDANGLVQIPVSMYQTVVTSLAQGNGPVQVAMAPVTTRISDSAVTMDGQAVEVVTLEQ
Chain of Myc proto-oncogene protein (Homo sapiens) (P01106 whole entry, looked up): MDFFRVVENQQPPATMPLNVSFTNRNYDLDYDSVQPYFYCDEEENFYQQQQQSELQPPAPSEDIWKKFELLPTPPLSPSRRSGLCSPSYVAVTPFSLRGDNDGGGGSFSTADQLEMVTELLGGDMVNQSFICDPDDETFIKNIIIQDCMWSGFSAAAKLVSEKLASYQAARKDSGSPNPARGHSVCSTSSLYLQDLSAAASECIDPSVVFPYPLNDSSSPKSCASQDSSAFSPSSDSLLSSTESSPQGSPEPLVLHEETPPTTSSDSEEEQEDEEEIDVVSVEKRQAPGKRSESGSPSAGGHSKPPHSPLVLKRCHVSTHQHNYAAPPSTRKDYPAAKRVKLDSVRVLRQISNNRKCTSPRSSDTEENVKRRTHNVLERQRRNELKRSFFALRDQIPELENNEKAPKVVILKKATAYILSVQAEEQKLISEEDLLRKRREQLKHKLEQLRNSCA
Chain of Bile acid receptor (Homo sapiens) (Q96RI1 whole entry, looked up, the tested form may be a part): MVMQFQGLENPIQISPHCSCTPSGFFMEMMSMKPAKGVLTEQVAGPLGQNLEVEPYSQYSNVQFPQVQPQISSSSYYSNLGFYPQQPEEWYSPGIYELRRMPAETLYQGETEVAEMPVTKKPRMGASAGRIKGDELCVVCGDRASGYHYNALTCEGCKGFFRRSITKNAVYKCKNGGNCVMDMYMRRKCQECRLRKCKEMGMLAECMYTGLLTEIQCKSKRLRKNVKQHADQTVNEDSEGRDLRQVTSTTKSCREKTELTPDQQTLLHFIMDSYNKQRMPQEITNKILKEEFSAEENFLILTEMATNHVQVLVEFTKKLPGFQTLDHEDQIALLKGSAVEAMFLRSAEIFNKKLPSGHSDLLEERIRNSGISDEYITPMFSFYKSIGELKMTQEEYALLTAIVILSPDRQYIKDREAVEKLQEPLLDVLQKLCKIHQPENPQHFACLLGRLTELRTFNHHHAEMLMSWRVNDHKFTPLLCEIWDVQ
Chain of Transcriptional activator Myb (Homo sapiens) (P10242 whole entry, looked up): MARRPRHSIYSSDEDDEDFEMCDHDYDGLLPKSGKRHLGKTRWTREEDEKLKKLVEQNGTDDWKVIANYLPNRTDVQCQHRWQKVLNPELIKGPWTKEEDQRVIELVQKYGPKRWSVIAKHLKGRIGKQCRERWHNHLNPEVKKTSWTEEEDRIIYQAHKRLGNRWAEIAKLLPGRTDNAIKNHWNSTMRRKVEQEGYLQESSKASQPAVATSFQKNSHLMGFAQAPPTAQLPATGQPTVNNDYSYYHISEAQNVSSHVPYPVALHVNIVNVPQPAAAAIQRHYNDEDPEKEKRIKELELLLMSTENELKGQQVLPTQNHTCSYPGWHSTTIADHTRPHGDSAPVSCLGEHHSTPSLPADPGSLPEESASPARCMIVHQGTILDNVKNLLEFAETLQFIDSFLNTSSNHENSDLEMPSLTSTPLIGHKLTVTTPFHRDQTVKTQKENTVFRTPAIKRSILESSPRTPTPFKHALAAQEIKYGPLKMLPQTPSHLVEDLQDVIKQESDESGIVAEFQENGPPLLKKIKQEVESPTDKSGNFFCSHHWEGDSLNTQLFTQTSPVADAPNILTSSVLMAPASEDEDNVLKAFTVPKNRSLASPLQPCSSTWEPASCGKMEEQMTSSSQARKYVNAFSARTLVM
Chain of Glucocorticoid receptor (Homo sapiens) (P04150 whole entry, looked up, the tested form may be a part): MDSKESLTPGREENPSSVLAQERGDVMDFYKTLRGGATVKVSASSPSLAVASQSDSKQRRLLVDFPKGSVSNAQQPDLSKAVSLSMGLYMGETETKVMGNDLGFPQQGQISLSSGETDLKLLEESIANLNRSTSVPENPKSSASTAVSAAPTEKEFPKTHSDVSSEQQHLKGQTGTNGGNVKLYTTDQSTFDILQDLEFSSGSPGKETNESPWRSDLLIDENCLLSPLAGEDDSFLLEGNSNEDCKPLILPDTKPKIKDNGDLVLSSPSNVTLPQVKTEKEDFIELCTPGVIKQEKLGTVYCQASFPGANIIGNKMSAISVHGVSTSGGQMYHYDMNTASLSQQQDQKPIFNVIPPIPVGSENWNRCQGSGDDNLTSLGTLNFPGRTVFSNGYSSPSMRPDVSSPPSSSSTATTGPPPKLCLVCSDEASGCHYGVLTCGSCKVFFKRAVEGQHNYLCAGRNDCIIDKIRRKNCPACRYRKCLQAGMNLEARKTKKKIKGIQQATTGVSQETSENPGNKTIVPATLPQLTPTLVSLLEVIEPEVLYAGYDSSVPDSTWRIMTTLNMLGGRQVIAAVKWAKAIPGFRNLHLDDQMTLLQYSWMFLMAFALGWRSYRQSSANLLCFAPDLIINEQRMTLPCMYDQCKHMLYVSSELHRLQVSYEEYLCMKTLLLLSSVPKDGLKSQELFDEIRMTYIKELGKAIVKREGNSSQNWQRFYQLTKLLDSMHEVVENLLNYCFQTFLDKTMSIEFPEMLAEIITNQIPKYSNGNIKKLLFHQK
Chain of Cellular tumor antigen p53 (Homo sapiens) (P04637 whole entry, looked up): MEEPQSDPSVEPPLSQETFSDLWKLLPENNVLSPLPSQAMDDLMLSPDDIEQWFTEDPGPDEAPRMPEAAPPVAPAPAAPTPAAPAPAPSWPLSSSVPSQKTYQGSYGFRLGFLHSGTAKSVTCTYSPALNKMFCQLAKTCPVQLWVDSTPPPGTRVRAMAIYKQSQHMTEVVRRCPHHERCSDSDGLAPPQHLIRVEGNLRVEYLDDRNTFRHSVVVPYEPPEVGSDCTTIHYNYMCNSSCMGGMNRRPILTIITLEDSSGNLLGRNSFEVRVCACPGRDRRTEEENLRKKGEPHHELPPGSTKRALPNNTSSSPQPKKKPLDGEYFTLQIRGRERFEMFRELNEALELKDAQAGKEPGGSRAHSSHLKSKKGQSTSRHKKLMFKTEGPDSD
Chain of Oxysterols receptor LXR-beta (Homo sapiens) (P55055 whole entry, looked up, the tested form may be a part): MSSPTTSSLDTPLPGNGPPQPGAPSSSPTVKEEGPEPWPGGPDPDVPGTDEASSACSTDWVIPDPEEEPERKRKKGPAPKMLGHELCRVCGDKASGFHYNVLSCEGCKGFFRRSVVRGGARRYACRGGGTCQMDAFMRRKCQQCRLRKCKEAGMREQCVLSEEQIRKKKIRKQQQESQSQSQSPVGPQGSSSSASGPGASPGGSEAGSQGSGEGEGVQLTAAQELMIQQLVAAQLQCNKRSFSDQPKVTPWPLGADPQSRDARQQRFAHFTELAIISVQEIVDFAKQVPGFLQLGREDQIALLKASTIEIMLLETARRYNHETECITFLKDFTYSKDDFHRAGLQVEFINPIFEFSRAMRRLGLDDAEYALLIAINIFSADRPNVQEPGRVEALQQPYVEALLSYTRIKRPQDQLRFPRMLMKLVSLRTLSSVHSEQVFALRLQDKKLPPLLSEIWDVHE
Chain of Hepatocyte nuclear factor 4-alpha (Homo sapiens) (P41235 whole entry, looked up, the tested form may be a part): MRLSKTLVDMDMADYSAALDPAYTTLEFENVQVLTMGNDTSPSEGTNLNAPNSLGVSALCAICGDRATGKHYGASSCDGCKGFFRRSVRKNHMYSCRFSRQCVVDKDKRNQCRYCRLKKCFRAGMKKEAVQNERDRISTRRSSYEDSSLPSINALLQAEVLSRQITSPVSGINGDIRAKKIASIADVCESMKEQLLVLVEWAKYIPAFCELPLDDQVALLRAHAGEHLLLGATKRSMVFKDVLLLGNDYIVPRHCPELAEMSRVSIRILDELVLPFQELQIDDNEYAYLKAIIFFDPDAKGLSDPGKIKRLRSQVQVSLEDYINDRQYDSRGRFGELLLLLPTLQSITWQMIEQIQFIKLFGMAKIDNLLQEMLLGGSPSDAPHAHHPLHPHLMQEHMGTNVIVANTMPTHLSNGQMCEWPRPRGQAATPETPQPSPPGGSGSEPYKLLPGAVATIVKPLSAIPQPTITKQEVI
Chain of Oxysterols receptor LXR-alpha (Homo sapiens) (Q13133 whole entry, looked up): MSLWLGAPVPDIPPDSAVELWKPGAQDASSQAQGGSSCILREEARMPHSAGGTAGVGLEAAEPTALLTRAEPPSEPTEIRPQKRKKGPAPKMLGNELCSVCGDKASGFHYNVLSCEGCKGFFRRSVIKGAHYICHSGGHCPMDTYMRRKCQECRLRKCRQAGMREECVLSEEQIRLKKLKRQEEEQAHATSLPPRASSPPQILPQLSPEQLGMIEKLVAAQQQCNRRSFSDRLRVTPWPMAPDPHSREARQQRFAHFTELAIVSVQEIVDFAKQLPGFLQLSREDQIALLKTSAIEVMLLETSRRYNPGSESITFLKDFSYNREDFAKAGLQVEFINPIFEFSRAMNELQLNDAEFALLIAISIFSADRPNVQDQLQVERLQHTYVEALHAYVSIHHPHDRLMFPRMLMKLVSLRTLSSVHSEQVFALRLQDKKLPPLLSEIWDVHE

As for `C#C[C@]1(O)CC[C@H]2[C@@H]3CCC4=Cc5oncc5C[C@]4(C)[C@H]3CC[C@@]21C`, the molecule was called inactive in [1], in assay [2], in assay [4], in assay [5], in [8] and in assay [9]. The molecule was called inactive in assay [10], in assay [13], in [15] and in assay [16]. The AC50 in [3] is 26.4 µM (active); in [6], 52.5 µM (active); in assay [7] it was 57.1 µM (active); in assay [11] it was 29 µM (active); in assay [12] it was 24.7 µM (active); in [14], 6.51 µM (active).
With `CCCC(C)C=O` (configuration not stated), the call in assay [1], in assay [2], in [17], in assay [18], in [6] and in assay [19] was inactive. Also, the molecule was classed as inactive in assay [7], in assay [8], in [9], in assay [10] and in [11].
Regarding `c1ccc2c(c1)c1cccc3ccc4cccc2c4c31`, the molecule was called inactive in [1], in [2], in assay [3], in assay [20], in [18] and in assay [6]. Moreover, the call in assay [19], in assay [7], in [8], in assay [9], in assay [10] and in [11] was inactive. Further, the result in assay [12], in assay [13], in [14], in assay [15] and in assay [16] was inactive.
As for `O=C(O)C[C@H](O)C[C@H](O)/C=C/c1c(C2CC2)nc2ccccc2c1-c1ccc(F)cc1`, the molecule was called inactive in assay [1], in assay [2], in [17], in assay [20], in assay [4] and in [18]. The molecule was classed as inactive in assay [6], in assay [19], in [7], in assay [8], in assay [10] and in [11]. For the same molecule, the outcome in [12], in [13] and in assay [15] was inactive. Further, the results for the AC50 in assay [9], in assay [14] and in assay [16] were 2.68 µM (active), 0.289 µM (active) and 0.198 µM (active), respectively.

As usually defined, the AC50 is the midpoint of the concentration-response curve, whichever way the signal moves.
